Results as given in PubChem BioAssay AID449762 (Southern Research Specialized Biocontainment Screening …, 2010).
Screen size: about 330,000 compounds; about 1,900 (0.58%) were called active. Not shown: some 4% with an inconclusive outcome. Rule as the data show it: inconclusive = inhibition above about 70% without an active follow-up result; inactive = below that. These entries were drawn from the full list. Entries with a potency or affinity are not part of this list.

Experiment: M. tuberculosis growth inhibition, HTS (AID 449762);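 also: bacterial growth assessed after seven days of incubation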
Conditions: M. tuberculosis H37Rv growth inhibition, 7H9 media; at 25 µM; hits give high values
In the case of `Cc1ccc(-n2cnc3scc(-c4cccs4)c3c2=O)cc1`, the inhibition is reported as 9.75% (inactive). In the case of `O=c1cc(/C=C/c2ccccc2)oc2c1ccc1ccccc12`, the inhibition is reported as -0.73% (inactive). For `O=c1cc(-c2ccccc2)oc2ccccc12`, the inhibition was -7.12% (inactive). For `CN1CCCN(C(=O)c2cc(-c3ccc(Cl)c(Cl)c3Cl)nc3ccccc23)CC1`, the inhibition was 5.52% (inactive). For `CCOCCCNC(=O)C(NC(=O)Cc1cccs1)c1ccc(OC)cc1` (centres undefined), the inhibition was 3.59% (inactive). In the case of `CCOC(=O)c1sc(C)c2c(=O)n(CC)nnc12`, the inhibition is reported as -7.87% (inactive). With `CCOC(=O)c1sc(C)c2c(=O)n(CCc3ccccc3)nnc12` the inhibition was -10.6% (inactive). With `COC(=O)C1=C(C)N(CCCC(=O)O)C(=O)NC1c1ccc(Br)cc1` (centres undefined) the inhibition was 2.77% (inactive). With `COCCn1cc(C(=S)N2CCCCC2)c2ccccc21` the inhibition was 5.15% (inactive). For `CCOc1ccc(NS(=O)(=O)c2ccc(C(=O)NCCN3CCOCC3)cc2)cc1`, the inhibition was -3.65% (inactive). In the case of `CCNC(=S)N/N=C/c1ccc(-c2ccccc2)o1`, the inhibition is reported as -5.23% (inactive). In the case of `NC(=S)N/N=C/c1ccc(-c2cc(Cl)cc(Cl)c2)o1`, the inhibition is reported as -4.69% (inactive). For `CC(=O)N1CCN(C(=O)C(Cc2ccccc2)NC(=O)c2ccccc2)CC1` (centres undefined), the inhibition was -1.96% (inactive). In the case of `COc1cc(CSC)nc(-c2ccccc2)n1`, the inhibition is reported as -6.71% (inactive). For `CC1(O)CC(c2ccc(Cl)cc2)=NN1C(=O)c1ccc(Cl)cc1` (centres undefined), the inhibition was 47.7% (inactive). In the case of `CC(=O)N1N=C(c2ccc(Cl)cc2)CC1c1ccc([N+](=O)[O-])cc1` (centres undefined), the inhibition is reported as -2.62% (inactive). With `CC(=O)Nc1ccc(NC(=O)CCn2c(=S)oc3ccccc32)cc1` the inhibition was 0.4% (inactive). For `Cc1cccc(C)c1NC(=S)N(Cc1ccccc1)Cc1cccnc1`, the inhibition was -3.48% (inactive). For `O=C(O)[C@@H]1[C@@H]2C[C@@H]2CN1c1ncccc1[N+](=O)[O-]`, the inhibition was -3.12% (inactive). With `CN1C(=O)N(C)c2ccc(Br)c3cccc1c23` the inhibition was -5.58% (inactive). For `CN1C(=O)N(C)c2cccc3cccc1c23`, the inhibition was 7.44% (inactive). With `O=C(c1cc2c(=O)n3ccccc3nc2s1)N1CCN(c2cccc(Cl)c2)CC1` the inhibition was 5.56% (inactive). For `CC(=O)c1nn(-c2ccccc2)cc1C(=O)c1ccc(C)cc1`, the inhibition was 2.07% (inactive). For `COc1ccc2oc(-c3ccc(C)c(NC(=O)CSc4ccc(Cl)cc4)c3)nc2c1`, the inhibition was -3.67% (inactive). For `Cc1ccc(/C=C2\SC(=S)N(CCC(=O)NNC(=O)c3ccc(O)cc3)C2=O)cc1`, the inhibition was 3.42% (inactive). For `Cc1cccc(C2=N/C(=C\c3cccnc3)C(=O)O2)c1`, the inhibition was -3.98% (inactive). For `Cc1ccccc1C1=N/C(=C/c2cccs2)C(=O)O1`, the inhibition was 61% (inactive). For `CCOC(=O)N=Nc1c(O)n(CC(=O)OC)c2ccccc12`, the inhibition was -0.16% (inactive). With `CCCSc1nc2c(cnn2-c2ccc(Cl)cc2)c(=O)[nH]1` the inhibition was 6.95% (inactive). In the case of `O=C(NNC(=O)c1cc(S(=O)(=O)N2CCOCC2)c(Cl)cc1Cl)c1ccccc1F`, the inhibition is reported as 0.47% (inactive). For `Cc1nn(Cc2ccccc2)c(C)c1C(=O)OCC(=O)Nc1cc(S(C)(=O)=O)ccc1Cl`, the inhibition was 6.17% (inactive). In the case of `O=C(Nc1ccccc1Cl)N1CCN(c2ccc3nnc(-c4ccc(F)cc4)n3n2)CC1`, the inhibition is reported as 22.4% (inactive). In the case of `O=C(Nc1ccc(F)cc1)N1CCN(c2ccc3nnc(-c4ccc(F)cc4)n3n2)CC1`, the inhibition is reported as -4.53% (inactive). In the case of `CC1=C(C(=O)NC(C)c2ccccc2)C2(CCC(C)CC2)OC1=O` (centres undefined), the inhibition is reported as -6.81% (inactive). In the case of `Cc1cc(/C=C(\C#N)C(=O)NCc2ccccc2)cc(C)c1O`, the inhibition is reported as -9.9% (inactive). For `CCOc1cc(CNCc2ccc3c(c2)OCO3)ccc1OC`, the inhibition was -2.37% (inactive). In the case of `COc1ccc(CCNC(=O)CSc2ncc(C(=O)Nc3ccccc3)c(=O)n2C)cc1`, the inhibition is reported as -4.13% (inactive). With `Cc1cccc(NC(=S)N(CCCN2CCCC2)Cc2cccn2Cc2ccc(Cl)cc2)c1` the inhibition was 42.3% (inactive). With `COc1cccc(NC(=S)N(CCCN2CCCC2)Cc2cccn2Cc2ccc(Cl)cc2)c1` the inhibition was 6.09% (inactive). For `CN(C)N1C(=O)/C(=C/c2ccco2)SC1=Nc1ccccc1`, the inhibition was -2.31% (inactive). In the case of `OC1(c2ccccc2)CCN(Cc2ccccc2)CC1`, the inhibition is reported as -0.23% (inactive). With `ClC1(CNc2ccccc2)CCN(Cc2ccccc2)CC1` the inhibition was -3.08% (inactive). In the case of `CCOC(=O)N1CCC2(CC1)C(C#N)=C(N)OC1=C2C(=O)CC(C)C1` (centres undefined), the inhibition is reported as -8.64% (inactive). For `COc1ccc(NC(=O)CSc2nc3ccccc3c(=O)[nH]2)cc1S(N)(=O)=O`, the inhibition was -3.14% (inactive). In the case of `C(=N\Nc1nc(-c2ccccc2)cs1)/c1cccs1`, the inhibition is reported as 28.8% (inactive). For `CC(=O)Nc1ccc(-c2csc(N/N=C\c3ccncc3)n2)cc1`, the inhibition was 6.44% (inactive). With `CC(CNC(=O)CN1C(=O)NC2(CCCCC2)C1=O)c1ccccc1` (centres undefined) the inhibition was -3.97% (inactive). With `COC(=O)c1nnn(CC(=O)NC(=O)Nc2ccccc2)c1C(=O)OC` the inhibition was -6.63% (inactive). With `O=C1c2ccccc2C(=O)c2c1oc(C(F)(F)F)c2C(=O)c1ccccc1` the inhibition was 9.23% (inactive). For `COc1ccc(C(=O)Nc2ccc3c(c2)C(=O)c2ccccc2C3=O)cc1OC`, the inhibition was 4.14% (inactive). With `CC(C)(C)c1ccc(C(=O)NCC(=O)OCC(=O)N2CCN(S(=O)(=O)c3ccc(Cl)cc3)CC2)cc1` the inhibition was 8.58% (inactive). For `Cc1ccc(S(=O)(=O)NCc2ccc(C(=O)NCCCN3CCN(C)CC3)cc2)cc1`, the inhibition was -4.79% (inactive). For `CC(=O)Nc1ccc(S(=O)(=O)NCc2ccc(C(=O)NCCCN3CCC(C)CC3)cc2)cc1`, the inhibition was 2.04% (inactive). With `N/C(=N\OC(=O)c1cnn(-c2ccccc2)c1C(F)(F)F)c1cc(C(F)(F)F)cc(C(F)(F)F)c1` the inhibition was 9.61% (inactive). In the case of `COc1cc(C2/C(=C(\O)c3ccc4c(c3)OCCO4)C(=O)C(=O)N2Cc2ccco2)ccc1O` (centres undefined), the inhibition is reported as -4.18% (inactive). In the case of `CSCc1ccc(C(=O)OCc2nc3ccccc3s2)o1`, the inhibition is reported as 65.8% (inactive). With `O=C(OCc1nc2ccccc2s1)c1ccco1` the inhibition was 53.7% (inactive). For `CC(=O)C1=C(O)C(=O)N(c2ccc(Br)cc2)C1c1cccc([N+](=O)[O-])c1` (centres undefined), the inhibition was -1.11% (inactive). For `O=C(CS(=O)CC(=O)Nc1cnc2ccccc2c1)Nc1ccc(Cl)cc1` (centres undefined), the inhibition was 47% (inactive).
